EP2 mod = modulators of human EP2 prostaglandin E2 receptor; P43116; EP2-expressing cells, cAMP HTRF FRET, PGE2 co-stimulation; induction, % at 25 µM; 260,000 compounds, 0.83% hits;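 active = compounds whose cAMP rise, as percent of the full-agonist control response, exceeds 60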;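 note: rat C6 glioma line stably carrying human EP2 under a CMV promoter; the protocol text gives 20 µM as final concentration; 100% = response of wells given 1 µM PGE2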
S1P4 ag = human S1P4 receptor agonism. O95977. S1P4-expressing cell line, agonist reporter assay. activation, % at 4.98 µM. 220,000 compounds, 0.35% hits; in the data active = activation above about 11%;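 note: 0% = DMSO vehicle and 100% = reference agonist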
PGE2 EP2 inh = inhibitors of human EP2 prostaglandin E2 receptor | C6 glioma cells expressing human EP2, cAMP TR-FRET; cells stimulated with saturating PGE2 | inhibition, % at 25 µM | 260,000 compounds, 0.52% hits | AID 1422;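 active = percent inhibition above 40 after rounding to a whole number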;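 note: rat C6 glioma host cells with rolipram phosphodiesterase inhibitor present; the protocol text gives 20 µM as final concentration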
S1P3 antagonist = antagonists of human S1P3 receptor | inhibition, % at 4.98 µM | Q99500 | 170,000 compounds, 0.27% hits | AID 485 | CHO S1P3 NFAT-BLA reporter, FRET fluorescence, antagonist mode;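 active = inhibition above the plate cutoff, the mean inhibition of test wells on that plate plus 3 SD, cut at about 28% in these data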;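 note: cells challenged with S1P at its EC80 of 0.8 µM; blue over green emission ratio from cleaved BLA substrate after 4 h stimulation; 0% = S1P-stimulated wells and 100% = unstimulated DMSO-only wells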
Target sequence (Q99500 whole entry, looked up): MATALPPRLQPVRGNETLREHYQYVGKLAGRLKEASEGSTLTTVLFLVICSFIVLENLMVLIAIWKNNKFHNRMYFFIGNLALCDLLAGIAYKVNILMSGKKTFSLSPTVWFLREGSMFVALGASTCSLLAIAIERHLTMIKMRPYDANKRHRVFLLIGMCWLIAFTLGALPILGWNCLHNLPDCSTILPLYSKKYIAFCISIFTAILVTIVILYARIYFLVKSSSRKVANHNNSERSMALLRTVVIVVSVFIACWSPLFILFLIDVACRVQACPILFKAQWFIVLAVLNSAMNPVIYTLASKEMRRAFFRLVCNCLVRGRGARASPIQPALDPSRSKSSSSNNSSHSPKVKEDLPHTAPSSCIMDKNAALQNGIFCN
S1P4 antag = human S1P4 receptor antagonism; inhibition, % at 4.98 µM; O95977; 220,000 compounds, 0.26% hits; S1P4-expressing cells, antagonist mode, reporter read-out; in the data active = inhibition above about 29%;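 note: 0% = wells stimulated with agonist and 100% = vehicle wells without agonist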
EP2 cAMP induct = human EP2 receptor cAMP induction, negative in counter-screens. shares compounds with EP2 mod. C6 glioma EP2 cells, cAMP HTRF induction; plus low (about EC15) PGE2 agonist. calls only at 20 µM (by protocol). 1,300 compounds, 47% hits. AID 1080;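 active = cAMP induction above 50% in the main assay while under 30% in all four parallel counter assays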;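 note: rat C6 glioma cells stably expressing human EP2 receptor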
Active calls of the source: *; i = inactive; x = no result given; + = active, no number; ! = not active in a repeat. Rows were chosen to be rich in hits. Some 2% of all compounds tested hit in one or more screens of this group.

SMILES	EP2 mod	S1P4 ag	PGE2 EP2 inh	S1P3 antagonist	S1P4 antag	EP2 cAMP induct
CN1CCCN(C(=O)Cc2c(Cl)cccc2Cl)c2nc3ccccc3nc21	70*	0	9	-15	-15	+
COc1ccccc1NC(=S)N1CCC(NC(=O)c2ccc(C)cc2)CC1	-42	x	20	x	x	x
CC(C)C1C(C#N)=C(N)Oc2n[nH]c(-c3cccs3)c21 (centres undefined)	-38	1	15	-8	-9	x
C=CCSc1nc2ccccc2n1S(=O)(=O)c1ccc(C)cc1	67*	-2	11	x	-3	+
CCOC(=O)c1c(CC(C)C)csc1N	72*	2	8	3	-10	i
CNC(=O)NC(=O)CSc1nc(-c2cccs2)c(C#N)c(=O)[nH]1	79*	1	16	-15	-26	i
CCOC(=O)C1=C(CC)Nc2ccccc2N=C1NC(=O)c1oc2ccccc2c1C	69*	2	14	4	0	i
O=S(=O)(NC1CC1)c1cccc(S(=O)(=O)N2CCC(c3nc4ccccc4s3)CC2)c1	-95	x	6	x	x	x
O=C(NCc1ccc(F)cc1)C1CCCN(c2nc3ccccc3s2)C1 (centres undefined)	-101	x	7	x	x	x
CCCCC(=O)C1CCN(Cc2ccccc2)CC1	106*	0	8	x	-11	i
CN(/N=C\c1ccc(O)c(O)c1)c1nc(-c2ccccc2)cc(-c2ccccc2)n1	67*	0	9	8	-18	i
COCCNC(=O)C(c1ccc(F)cc1)N(CC1CCCO1)C(=O)CCC(=O)Nc1ccccn1 (centres undefined)	72*	-1	10	-25	-17	i
CCOc1ccc(-n2nc3c(=S)[nH]nc(C)c3c2C)cc1	66*	0	21	11	8	i
COc1ccc(-c2nc(NC(C)=O)sc2-c2ccc(OC)cc2)cc1	56	0	12	-11	-1	i
Cc1ccc2oc(=O)n(Cc3ccccc3OC(C)C)c2c1	67*	1	13	6	-12	+
Cn1nnnc1NCc1ccccc1	7	x	8	x	x	x
O=C1Cc2ccccc2Sc2ccc(O)cc21	-3	1	1	2	-9	x
CSc1nc2nccc(-c3ccc(-c4ccccc4)cc3)n2n1	70*	-1	10	x	-15	i
COc1ccc(-n2c(C)nnc2SC(C)C(=O)Nc2cccc3ccccc23)cc1 (centres undefined)	-8	x	9	x	x	x
COc1ccc(C(=O)NCCCN2CCOCC2)cc1OC	68*	-3	4	x	0	i
Nc1cc(-c2cccs2)nn(CC(=O)NCCC2=CCCCC2)c1=O	-74	x	5	x	x	x
COC(=O)c1c(NC(NC(=O)C(C)C)C(Cl)(Cl)Cl)sc2c1CCCC2 (centres undefined)	56	2	4	7	-19	i
CCN1C(=O)/C(=C2/C=CC=CN2C)SC1=S	75*	4	5	-3	-21	i
CCOP(=O)(c1ccccc1)c1nc(-c2ccccc2Cl)oc1N1CCCCC1 (centres undefined)	71*	-2	6	x	-6	+
Cc1ccccc1C(=O)Nc1ccccc1N1CCCCC1	60	0	7	-8	-4	+
SMILES	EP2 mod	S1P4 ag	PGE2 EP2 inh	S1P3 antagonist	S1P4 antag	EP2 cAMP induct
CNC(=O)C(=O)Nc1c(C)cc(C)cc1C	4	1	1	-5	7	x
S=C(Nc1ccccc1Cl)N(Cc1ccccc1)Cc1ccccn1	76*	0	3	-17	-8	+
O=C(Cc1ccc(Br)cc1)Nc1ccccc1Sc1ccccc1	68*	1	0	x	-19	+
O=S(Cc1cc(Sc2ccccc2)nc(-c2ccccc2)n1)c1ccccc1 (centres undefined)	71*	-1	8	x	1	+
O=C(Nc1cc2c(cc1C(=O)c1ccccc1)OCCO2)c1cccs1	16	x	7	x	x	x
O=C(c1cccs1)N1N=C(c2ccccc2)CC1c1ccc(O)cc1 (centres undefined)	74*	2	14	2	-48	i
Cc1sc(NC(=O)c2ccccc2F)c(CN2CCCCC2C)c1C (centres undefined)	79*	0	10	-9	-5	+
CCOc1ccc(NC(=O)Nc2ccc3c(c2)N(C)C(=O)CS3)cc1	-20	0	35	23	-1	x

Assay outcomes (PubChem)
